# Laboratory results: article PMC7862700, “An all-to-all approach to the identification of sequence-specific readers for epigenetic DNA modifications on cytosine”
# Tests used:
# Test in all cases: DAPPL (digital affinity profiling via proximity ligation, sequencing); 10 mM Tris-HCl pH 7.5, 50 mM NaCl, 1 mM DTT, 4% glycerol, room temperature, 30 min; GST-TFs on glutathione beads, 16-mer random dsDNA library, 0.1% formaldehyde crosslink after washing; high values mean tight binding
# FEV = molecular target: T1, FEV (Homo sapiens, UniProt Q99581 1-238); conditions: protein: recombinant; tags: N-terminal GST; dsDNA, one strand shown
# T1 sequence: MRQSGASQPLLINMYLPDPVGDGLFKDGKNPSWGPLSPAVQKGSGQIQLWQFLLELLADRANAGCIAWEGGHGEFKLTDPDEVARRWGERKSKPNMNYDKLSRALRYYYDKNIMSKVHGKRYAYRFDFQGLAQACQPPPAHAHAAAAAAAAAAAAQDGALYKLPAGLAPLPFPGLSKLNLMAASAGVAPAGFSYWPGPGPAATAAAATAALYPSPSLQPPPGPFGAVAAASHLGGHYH
# How it was run: (§1)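 Binding signal is each hexamer's read frequency for a factor divided by its frequency in the tag-only sample. The factors were GST-fused human transcription factors from yeast, captured on glutathione beads, DNA-barcoded and pooled with that sample. Pools were incubated with 200 nmole of a random double-stranded 16-mer DNA library in Tris/NaCl/DTT/glycerol buffer at room temperature for 30 min, then washed, crosslinked with 0.1% formaldehyde, proximity-ligated with BsaI/T4 ligase (1 h, 37 °C), PCR-amplified and sequenced on an Illumina NextSeq500.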
# ETV5 = ETV5 (Homo sapiens, UniProt P41161 1-510); conditions: protein: recombinant; tags: N-terminal GST; dsDNA, one strand shown
# How it was run: as §1
# HSF1 = HSF1 (Homo sapiens, UniProt Q00613 1-529); conditions: protein: recombinant; tags: N-terminal GST; chain copies: 3; dsDNA, one strand shown
# How it was run: as §1
# SPIC = molecular target: T2, SPIC (Homo sapiens, UniProt Q8N5J4 1-248); conditions: protein: recombinant; tags: N-terminal GST; dsDNA, one strand shown
# T2 sequence: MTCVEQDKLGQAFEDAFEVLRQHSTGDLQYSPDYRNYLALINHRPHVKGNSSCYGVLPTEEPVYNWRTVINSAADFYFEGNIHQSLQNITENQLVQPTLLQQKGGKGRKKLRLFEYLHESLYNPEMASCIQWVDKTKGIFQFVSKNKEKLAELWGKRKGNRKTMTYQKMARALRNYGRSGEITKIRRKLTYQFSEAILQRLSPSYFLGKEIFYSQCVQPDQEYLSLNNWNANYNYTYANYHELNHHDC
# How it was run: as §1
# ELF4 = ELF4 (Homo sapiens, UniProt Q99607 1-663); conditions: protein: recombinant; tags: N-terminal GST; dsDNA, one strand shown
# How it was run: as §1
# ELK4 = molecular target: T3, ELK4 (Homo sapiens, UniProt P28324-2 1-405); conditions: protein: recombinant; tags: N-terminal GST; dsDNA, one strand shown
# T3 sequence: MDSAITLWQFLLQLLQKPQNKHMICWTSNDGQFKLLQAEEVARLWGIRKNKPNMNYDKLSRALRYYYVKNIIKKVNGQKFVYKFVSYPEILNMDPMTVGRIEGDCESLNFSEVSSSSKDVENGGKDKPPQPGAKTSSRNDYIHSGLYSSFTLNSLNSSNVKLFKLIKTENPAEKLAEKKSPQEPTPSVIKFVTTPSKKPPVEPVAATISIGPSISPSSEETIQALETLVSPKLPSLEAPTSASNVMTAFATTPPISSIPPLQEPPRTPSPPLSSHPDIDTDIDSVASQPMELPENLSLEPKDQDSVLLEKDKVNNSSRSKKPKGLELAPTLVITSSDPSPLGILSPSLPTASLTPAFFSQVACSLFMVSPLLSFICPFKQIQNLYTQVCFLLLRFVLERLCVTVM
# How it was run: as §1
# ETV2 = molecular target: T4, ETV2 (Homo sapiens, UniProt O00321 1-342); conditions: protein: recombinant; tags: N-terminal GST; dsDNA, one strand shown
# T4 sequence: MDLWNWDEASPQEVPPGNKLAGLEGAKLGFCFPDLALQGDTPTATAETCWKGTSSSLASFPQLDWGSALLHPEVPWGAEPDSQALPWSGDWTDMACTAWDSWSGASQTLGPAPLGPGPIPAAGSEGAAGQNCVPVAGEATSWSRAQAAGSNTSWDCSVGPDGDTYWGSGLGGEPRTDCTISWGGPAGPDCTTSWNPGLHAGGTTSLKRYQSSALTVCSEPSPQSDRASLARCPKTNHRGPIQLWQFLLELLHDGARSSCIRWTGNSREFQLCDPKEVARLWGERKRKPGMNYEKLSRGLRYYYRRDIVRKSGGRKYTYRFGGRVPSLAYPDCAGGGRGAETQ
# How it was run: as §1
# ELF3 = molecular target: T5, ELF3 (Homo sapiens, UniProt P78545 1-371); conditions: protein: recombinant; tags: N-terminal GST; dsDNA, one strand shown
# T5 sequence: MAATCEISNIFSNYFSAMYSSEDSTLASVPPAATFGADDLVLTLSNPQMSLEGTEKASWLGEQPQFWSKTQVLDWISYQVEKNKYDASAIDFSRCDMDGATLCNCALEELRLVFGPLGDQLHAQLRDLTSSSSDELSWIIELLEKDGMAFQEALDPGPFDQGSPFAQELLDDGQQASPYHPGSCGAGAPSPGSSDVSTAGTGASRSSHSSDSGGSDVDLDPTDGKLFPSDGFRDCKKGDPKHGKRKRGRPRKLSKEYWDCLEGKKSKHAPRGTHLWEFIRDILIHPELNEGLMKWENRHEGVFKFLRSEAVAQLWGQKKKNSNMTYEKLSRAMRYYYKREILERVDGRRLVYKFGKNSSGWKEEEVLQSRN
# How it was run: as §1
# CRX = CRX (Homo sapiens, UniProt O43186 1-299); conditions: protein: recombinant; tags: N-terminal GST; dsDNA, one strand shown
# How it was run: as §1
# ETV1 = ETV1 (Homo sapiens, UniProt P50549 1-477); conditions: protein: recombinant; tags: N-terminal GST; dsDNA, one strand shown
# How it was run: as §1
# ERF = molecular target: T6, ERF (Homo sapiens, UniProt P50548 1-548); conditions: protein: recombinant; tags: N-terminal GST; dsDNA, one strand shown
# T6 sequence: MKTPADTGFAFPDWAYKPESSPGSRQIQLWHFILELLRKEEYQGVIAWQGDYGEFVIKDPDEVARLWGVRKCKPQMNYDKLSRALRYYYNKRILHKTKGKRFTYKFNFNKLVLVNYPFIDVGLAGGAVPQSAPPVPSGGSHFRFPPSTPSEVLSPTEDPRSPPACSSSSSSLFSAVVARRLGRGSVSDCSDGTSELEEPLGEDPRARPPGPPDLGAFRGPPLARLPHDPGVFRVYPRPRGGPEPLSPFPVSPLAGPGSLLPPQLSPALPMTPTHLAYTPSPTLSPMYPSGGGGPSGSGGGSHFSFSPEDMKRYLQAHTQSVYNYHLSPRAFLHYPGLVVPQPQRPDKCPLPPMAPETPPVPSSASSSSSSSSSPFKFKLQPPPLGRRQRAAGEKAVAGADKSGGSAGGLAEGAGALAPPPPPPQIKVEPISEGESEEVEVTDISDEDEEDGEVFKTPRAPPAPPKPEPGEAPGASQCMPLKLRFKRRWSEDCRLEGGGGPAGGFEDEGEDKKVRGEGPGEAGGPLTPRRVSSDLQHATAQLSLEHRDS
# How it was run: as §1
# ETV3L = molecular target: T7, ETV3L (Homo sapiens, UniProt Q6ZN32 1-361); conditions: protein: recombinant; tags: N-terminal GST; dsDNA, one strand shown
# T7 sequence: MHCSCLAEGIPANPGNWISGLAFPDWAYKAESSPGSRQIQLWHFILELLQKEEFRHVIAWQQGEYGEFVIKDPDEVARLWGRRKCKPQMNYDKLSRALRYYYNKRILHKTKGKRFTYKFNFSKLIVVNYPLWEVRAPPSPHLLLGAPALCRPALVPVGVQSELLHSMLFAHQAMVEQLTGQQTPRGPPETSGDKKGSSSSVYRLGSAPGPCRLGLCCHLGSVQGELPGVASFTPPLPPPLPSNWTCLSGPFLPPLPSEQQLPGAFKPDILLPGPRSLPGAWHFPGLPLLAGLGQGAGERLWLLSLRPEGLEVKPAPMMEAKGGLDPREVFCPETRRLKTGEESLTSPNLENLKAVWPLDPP
# How it was run: as §1
# ETS2 = molecular target: T8, ETS2 (Homo sapiens, UniProt P15036 1-469); conditions: protein: recombinant; tags: N-terminal GST; dsDNA, one strand shown
# T8 sequence: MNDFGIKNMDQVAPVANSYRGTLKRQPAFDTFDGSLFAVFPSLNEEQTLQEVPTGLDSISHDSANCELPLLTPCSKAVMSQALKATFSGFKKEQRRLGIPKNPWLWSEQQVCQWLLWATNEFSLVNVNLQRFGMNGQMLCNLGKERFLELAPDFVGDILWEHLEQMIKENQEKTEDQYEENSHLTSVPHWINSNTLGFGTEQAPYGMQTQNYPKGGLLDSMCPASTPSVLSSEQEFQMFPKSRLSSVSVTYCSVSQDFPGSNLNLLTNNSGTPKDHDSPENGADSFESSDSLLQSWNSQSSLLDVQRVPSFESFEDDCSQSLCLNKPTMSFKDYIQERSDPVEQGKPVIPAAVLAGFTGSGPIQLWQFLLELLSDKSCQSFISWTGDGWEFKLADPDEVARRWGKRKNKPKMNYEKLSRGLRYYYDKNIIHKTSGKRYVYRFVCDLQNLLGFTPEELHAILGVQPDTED
# How it was run: as §1
# SPDEF = molecular target: T9, SPDEF (Homo sapiens, UniProt O95238 1-335); conditions: protein: recombinant; tags: N-terminal GST; dsDNA, one strand shown
# T9 sequence: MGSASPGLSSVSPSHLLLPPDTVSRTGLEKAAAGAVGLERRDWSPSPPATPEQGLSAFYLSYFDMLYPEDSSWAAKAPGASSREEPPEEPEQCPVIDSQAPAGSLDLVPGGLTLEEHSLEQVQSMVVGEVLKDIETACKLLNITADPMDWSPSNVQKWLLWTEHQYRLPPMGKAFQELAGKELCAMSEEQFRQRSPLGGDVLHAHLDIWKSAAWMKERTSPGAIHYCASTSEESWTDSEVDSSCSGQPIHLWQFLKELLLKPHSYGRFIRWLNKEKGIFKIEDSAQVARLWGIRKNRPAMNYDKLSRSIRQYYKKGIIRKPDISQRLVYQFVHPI
# How it was run: as §1
# ETV7 = molecular target: T10, ETV7 (Homo sapiens, UniProt Q9Y603 1-341); conditions: protein: recombinant; tags: N-terminal GST; dsDNA, one strand shown
# T10 sequence: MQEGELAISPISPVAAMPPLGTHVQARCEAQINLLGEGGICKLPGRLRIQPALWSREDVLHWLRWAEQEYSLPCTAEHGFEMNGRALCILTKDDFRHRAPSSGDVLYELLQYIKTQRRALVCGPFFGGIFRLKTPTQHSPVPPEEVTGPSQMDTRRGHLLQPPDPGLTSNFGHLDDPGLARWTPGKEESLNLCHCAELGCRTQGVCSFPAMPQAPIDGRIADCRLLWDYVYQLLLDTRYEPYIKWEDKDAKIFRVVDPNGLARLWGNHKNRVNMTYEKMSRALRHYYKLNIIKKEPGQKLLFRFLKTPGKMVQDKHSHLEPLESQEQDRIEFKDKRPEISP
# How it was run: as §1
# ELF5 = molecular target: T11, ELF5 (Homo sapiens, UniProt Q9UKW6-2 1-255); conditions: protein: recombinant; tags: N-terminal GST; dsDNA, one strand shown
# T11 sequence: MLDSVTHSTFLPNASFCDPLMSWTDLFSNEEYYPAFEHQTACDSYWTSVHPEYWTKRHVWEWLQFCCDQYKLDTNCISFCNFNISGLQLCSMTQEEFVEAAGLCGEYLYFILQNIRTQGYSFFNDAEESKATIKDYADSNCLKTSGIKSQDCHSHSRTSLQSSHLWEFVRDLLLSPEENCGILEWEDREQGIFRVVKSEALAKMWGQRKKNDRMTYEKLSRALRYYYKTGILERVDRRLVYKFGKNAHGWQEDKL
# How it was run: as §1
# ETV3 = molecular target: T12, ETV3 (Homo sapiens, UniProt P41162-2 1-143); conditions: protein: recombinant; tags: N-terminal GST; dsDNA, one strand shown
# T12 sequence: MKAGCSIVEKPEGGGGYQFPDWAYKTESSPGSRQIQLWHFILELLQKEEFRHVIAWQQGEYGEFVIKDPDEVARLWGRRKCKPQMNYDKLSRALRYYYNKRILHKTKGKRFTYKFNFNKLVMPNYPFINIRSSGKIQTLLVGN
# How it was run: as §1
# ETV6 = ETV6 (Homo sapiens, UniProt P41212 1-452); conditions: protein: recombinant; tags: N-terminal GST; dsDNA, one strand shown
# How it was run: as §1
# Chain of ETV1 (P50549 whole entry): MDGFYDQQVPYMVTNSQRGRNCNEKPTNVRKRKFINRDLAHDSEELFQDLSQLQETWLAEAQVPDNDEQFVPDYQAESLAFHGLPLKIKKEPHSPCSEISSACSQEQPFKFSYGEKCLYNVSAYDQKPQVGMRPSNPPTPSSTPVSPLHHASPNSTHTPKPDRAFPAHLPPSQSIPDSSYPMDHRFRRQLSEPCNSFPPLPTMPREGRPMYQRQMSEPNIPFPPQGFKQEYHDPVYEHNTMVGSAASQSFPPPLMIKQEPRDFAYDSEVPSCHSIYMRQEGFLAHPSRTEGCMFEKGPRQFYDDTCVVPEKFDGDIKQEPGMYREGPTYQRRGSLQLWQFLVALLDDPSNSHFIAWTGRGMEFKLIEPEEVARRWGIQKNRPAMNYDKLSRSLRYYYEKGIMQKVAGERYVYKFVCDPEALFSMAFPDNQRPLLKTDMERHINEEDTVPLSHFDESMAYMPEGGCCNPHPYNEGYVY
# Chain of ETV6 (P41212 whole entry): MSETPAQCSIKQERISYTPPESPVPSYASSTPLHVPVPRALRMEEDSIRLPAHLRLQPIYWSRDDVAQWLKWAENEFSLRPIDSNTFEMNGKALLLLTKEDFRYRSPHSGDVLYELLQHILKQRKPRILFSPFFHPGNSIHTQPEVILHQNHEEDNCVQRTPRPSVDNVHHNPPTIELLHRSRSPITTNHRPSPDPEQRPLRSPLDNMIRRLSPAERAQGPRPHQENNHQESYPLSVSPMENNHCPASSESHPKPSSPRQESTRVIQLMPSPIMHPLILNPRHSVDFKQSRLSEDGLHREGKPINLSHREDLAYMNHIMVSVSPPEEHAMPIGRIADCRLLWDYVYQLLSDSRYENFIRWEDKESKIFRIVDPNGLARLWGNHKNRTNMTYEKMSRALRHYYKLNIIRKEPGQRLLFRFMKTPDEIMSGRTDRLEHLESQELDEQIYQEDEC
# Chain of HSF1 (Q00613 whole entry): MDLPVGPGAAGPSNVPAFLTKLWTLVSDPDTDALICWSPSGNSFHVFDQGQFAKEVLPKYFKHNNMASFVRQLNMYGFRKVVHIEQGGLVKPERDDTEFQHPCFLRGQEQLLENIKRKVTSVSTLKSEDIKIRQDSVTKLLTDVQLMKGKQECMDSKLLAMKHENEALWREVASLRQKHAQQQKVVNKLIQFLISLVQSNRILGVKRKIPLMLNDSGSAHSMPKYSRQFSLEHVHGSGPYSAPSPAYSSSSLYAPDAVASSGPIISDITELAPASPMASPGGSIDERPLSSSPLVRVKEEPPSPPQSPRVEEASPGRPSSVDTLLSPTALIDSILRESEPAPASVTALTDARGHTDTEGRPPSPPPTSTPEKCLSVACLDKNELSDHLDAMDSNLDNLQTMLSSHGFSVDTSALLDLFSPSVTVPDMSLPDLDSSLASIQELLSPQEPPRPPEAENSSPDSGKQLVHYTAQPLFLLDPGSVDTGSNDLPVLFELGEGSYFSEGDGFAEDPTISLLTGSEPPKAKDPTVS
# Chain of ELF4 (Q99607 whole entry): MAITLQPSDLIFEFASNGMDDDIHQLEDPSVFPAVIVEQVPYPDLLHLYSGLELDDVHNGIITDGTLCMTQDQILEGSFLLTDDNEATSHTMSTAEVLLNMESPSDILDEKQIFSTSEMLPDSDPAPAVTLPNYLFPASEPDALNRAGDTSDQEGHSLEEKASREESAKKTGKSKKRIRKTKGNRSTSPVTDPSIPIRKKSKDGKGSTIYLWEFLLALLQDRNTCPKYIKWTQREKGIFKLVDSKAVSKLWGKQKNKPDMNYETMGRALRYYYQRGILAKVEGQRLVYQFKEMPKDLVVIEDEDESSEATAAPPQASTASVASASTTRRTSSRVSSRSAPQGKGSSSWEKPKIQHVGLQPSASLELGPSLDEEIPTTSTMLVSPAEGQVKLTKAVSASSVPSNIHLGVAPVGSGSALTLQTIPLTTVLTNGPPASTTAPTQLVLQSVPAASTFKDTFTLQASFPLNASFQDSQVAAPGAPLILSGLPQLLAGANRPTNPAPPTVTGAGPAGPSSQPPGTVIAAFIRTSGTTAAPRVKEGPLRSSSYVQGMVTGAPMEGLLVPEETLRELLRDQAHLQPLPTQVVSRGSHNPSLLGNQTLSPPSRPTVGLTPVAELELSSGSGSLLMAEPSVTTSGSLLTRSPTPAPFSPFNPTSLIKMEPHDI
# Chain of CRX (O43186 whole entry): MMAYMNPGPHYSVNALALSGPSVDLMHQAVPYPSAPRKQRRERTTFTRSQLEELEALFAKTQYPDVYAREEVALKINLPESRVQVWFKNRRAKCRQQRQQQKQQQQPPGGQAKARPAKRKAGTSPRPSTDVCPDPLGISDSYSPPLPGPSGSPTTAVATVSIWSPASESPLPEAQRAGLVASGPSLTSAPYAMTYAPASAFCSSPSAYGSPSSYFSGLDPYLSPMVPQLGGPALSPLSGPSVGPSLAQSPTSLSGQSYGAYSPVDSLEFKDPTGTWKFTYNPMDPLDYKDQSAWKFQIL
# Chain of ETV5 (P41161 whole entry): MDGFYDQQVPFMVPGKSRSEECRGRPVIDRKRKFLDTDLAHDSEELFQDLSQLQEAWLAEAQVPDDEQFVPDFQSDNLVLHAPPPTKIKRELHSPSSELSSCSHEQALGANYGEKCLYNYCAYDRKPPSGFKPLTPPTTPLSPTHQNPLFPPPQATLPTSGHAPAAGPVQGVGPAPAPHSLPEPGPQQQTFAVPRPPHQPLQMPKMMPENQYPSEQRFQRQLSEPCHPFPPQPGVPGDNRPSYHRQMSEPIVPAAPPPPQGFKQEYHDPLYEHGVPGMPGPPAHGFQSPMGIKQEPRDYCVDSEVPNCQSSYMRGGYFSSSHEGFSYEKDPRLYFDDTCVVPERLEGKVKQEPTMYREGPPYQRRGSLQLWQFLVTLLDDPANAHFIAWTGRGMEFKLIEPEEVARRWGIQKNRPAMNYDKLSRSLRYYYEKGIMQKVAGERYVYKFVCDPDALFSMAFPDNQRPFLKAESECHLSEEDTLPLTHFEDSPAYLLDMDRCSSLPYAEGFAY
sequence,measurement,setting,value
TCTTTG,binding signal,FEV,"1.09 fold enrichment (6-mer frequency, TF over GST control)"
same,binding signal,ETV5,"1.16 fold enrichment (6-mer frequency, TF over GST control)"
same,binding signal,HSF1,"1.24 fold enrichment (6-mer frequency, TF over GST control)"
same,binding signal,SPIC,"1.13 fold enrichment (6-mer frequency, TF over GST control)"
same,binding signal,ELF4,"1.17 fold enrichment (6-mer frequency, TF over GST control)"
same,binding signal,ELK4,"1.2 fold enrichment (6-mer frequency, TF over GST control)"
same,binding signal,ETV2,"1.05 fold enrichment (6-mer frequency, TF over GST control)"
same,binding signal,ELF3,"1.18 fold enrichment (6-mer frequency, TF over GST control)"
same,binding signal,CRX,"1.27 fold enrichment (6-mer frequency, TF over GST control)"
same,binding signal,ETV1,"1.1 fold enrichment (6-mer frequency, TF over GST control)"
same,binding signal,ERF,"1.2 fold enrichment (6-mer frequency, TF over GST control)"
same,binding signal,ETV3L,"1.24 fold enrichment (6-mer frequency, TF over GST control)"
same,binding signal,ETS2,"1.19 fold enrichment (6-mer frequency, TF over GST control)"
same,binding signal,SPDEF,"1.06 fold enrichment (6-mer frequency, TF over GST control)"
same,binding signal,ETV7,"1.27 fold enrichment (6-mer frequency, TF over GST control)"
same,binding signal,ELF5,"1.09 fold enrichment (6-mer frequency, TF over GST control)"
same,binding signal,ETV3,"1.21 fold enrichment (6-mer frequency, TF over GST control)"
same,binding signal,ETV6,"1.16 fold enrichment (6-mer frequency, TF over GST control)"
